Screening data deposited in PubChem BioAssay by The Scripps Research Institute Molecular Screening Center.
TbREL1 inh: TbREL1 RNA ligase inhibitors, primary screen, biochemical, FRET fluorescence | RNA-editing ligase 1, mitochondrial (Trypanosoma brucei brucei), P86926 | actives 0.49% (n = 89,000) | TbREL1 RNA ligation | inhibition, % at 9.66 µM;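 active = inhibition above the mean inhibition across all screened compounds plus 3 SD, cut at about 11% in these data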;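 also: 0% = plate median of test wells and 100% = NSC42067 control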
Target sequence (P86926 whole entry, looked up): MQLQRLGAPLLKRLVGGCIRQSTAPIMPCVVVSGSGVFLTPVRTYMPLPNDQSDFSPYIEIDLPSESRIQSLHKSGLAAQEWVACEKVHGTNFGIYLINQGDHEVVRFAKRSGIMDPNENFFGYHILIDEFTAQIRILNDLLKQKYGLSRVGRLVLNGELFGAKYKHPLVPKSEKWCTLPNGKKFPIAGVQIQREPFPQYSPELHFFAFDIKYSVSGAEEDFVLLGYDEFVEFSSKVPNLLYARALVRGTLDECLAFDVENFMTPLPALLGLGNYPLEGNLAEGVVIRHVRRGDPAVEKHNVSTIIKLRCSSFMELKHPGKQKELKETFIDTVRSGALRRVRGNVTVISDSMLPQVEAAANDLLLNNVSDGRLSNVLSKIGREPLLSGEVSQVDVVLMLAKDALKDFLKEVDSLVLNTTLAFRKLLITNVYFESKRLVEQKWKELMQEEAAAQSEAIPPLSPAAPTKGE
TbREL1 conf: TbREL1 RNA ligase inhibitors, confirmation, biochemical, FRET fluorescence, triplicate; shares compounds with TbREL1 inh; TbREL1 RNA ligation; inhibition, % at 9.66 µM; actives 37% (n = 390);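 active = mean inhibition across replicates above a set limit taken from the earlier primary screen, cut at about 11% in these data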;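 also: 0% = REL1 with substrate and DMSO and 100% = REL1 plus control inhibitor NSC42067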
The depositor's hits bear a star. This is one part of a sample in which hits are shown more often than they occur.

SMILES	TbREL1 inh	others
C=CCN1C(=O)[C@H](CC(=O)NCC23CC4CC(CC(C4)C2)C3)[C@@]2(C(=O)OCC)CCCC=C12	5.7
CCOC(=O)c1csc(NC(=O)C2CCCN(S(=O)(=O)c3ccc(C)cc3)C2)n1 (stereo unspecified)	-3.2
COc1cccc(C2NC(=S)N(Cc3ccc(Br)cc3)C(C)=C2C(C)=O)c1 (stereo unspecified)	-7.8
COc1ccc(CNC(=O)O[C@H]2CC[C@@]34CCCN3C(=O)CCC[C@H]4[C@H]2C)cc1OC	-1.6
COC(=O)C1=C(C)N(Cc2ccccc2)C(=NCc2cccc(C(F)(F)F)c2)N[C@H]1c1cccc(F)c1	9.0
O=C(O)CCCN1C(=O)/C(=C\c2ccc(-c3nc4ccccc4s3)o2)SC1=S	10.6
NC(Cc1ccc(C(F)(F)F)cc1)c1csc(Nc2nncc3ccccc23)n1 (stereo unspecified)	9.8
N#CCSc1nc2ccccc2o1	4.6
CCCCN(C)C(=O)c1ccc(Nc2nc(C(N)Cc3ccc(C(F)(F)F)cc3)cs2)nc1 (stereo unspecified)	17.4*	TbREL1 conf=13.0*
COC(=O)C1=C(C)N(Cc2ccccc2C(F)(F)F)C(=NCc2ccccc2)NC1c1cccc(F)c1 (stereo unspecified)	14.7*	TbREL1 conf=20.0*
CN1CCCCC(NC(=O)c2ccc(F)c(F)c2)C1=O (stereo unspecified)	0.1
COC(=O)C1=C(C)N(Cc2ccccc2)C(=O)N[C@H]1c1ccccc1	-1.0
CCOc1ccc(CCNC(=O)c2cc3sccc3n2Cc2cccc(C)c2)cc1OCC	4.1
O=C(/C=C(\Nc1cccc(OC(F)F)c1)c1ccccc1)c1ccccc1	1.5
Nc1ccn([C@@H]2O[C@H](C(=O)N[C@H](Cc3ccccc3)C(=O)N[C@H]3CCCCNC3=O)[C@@H](O)[C@H]2O)c(=O)n1	2.6
O=C(O)c1ccccc1-c1noc(-c2ccccc2F)n1	13.5*	TbREL1 conf=3.9
Cc1cc(NCCc2c[nH]c3ccccc23)ccc1Nc1cccnc1	1.7
CCOC(=O)c1c(C)n(C)c2cc([N+](=O)[O-])c(O)c([N+](=O)[O-])c12	11.2*	TbREL1 conf=3.0
O=C(/C=C/c1cccnc1)c1ccc([N+](=O)[O-])cc1	11.5*	TbREL1 conf=11.0
CCCCC#Cc1ccccc1COC[B-](F)(F)F	-1.8
COC[C@H]1CCCN1c1ccc2c(c1)O[C@@H]1CCN(C1)S2(=O)=O	0.1
O=C(NNc1cc(N2CCCC2)nc(N2CCCC2)n1)c1ccc([N+](=O)[O-])cc1	-4.9
O=C(CSc1nnc(-c2ccco2)c(-c2ccco2)n1)c1ccccc1	11.9*	TbREL1 conf=13.0*
COCCN=c1scc(-c2ccco2)n1/N=C/c1ccc(O)c(O)c1O	9.1
Cc1ccc(-c2c[n+](Cc3ccc(Cl)c(Cl)c3)c3n2CCC3)cc1	13.4*	TbREL1 conf=7.9
SMILES	TbREL1 inh	others
COC(=O)C1=C(C)N(Cc2ccc(F)cc2)C(=S)NC1c1cccc(OC)c1 (stereo unspecified)	-6.3
CC(C)(C)C1=Nn2c(nnc2-c2ccc(C(C)(C)C)cc2)SC1	0.5
COC(=O)C(CN)CN1C(=O)c2ccccc2C1=O (stereo unspecified)	0.0
Cc1cc(Br)cn2c(Cc3cccc(F)c3)c(-c3ccc(C#N)cc3)nc12	-1.3
Cc1ccc(C(=O)C2COC(=O)C2)cc1 (stereo unspecified)	20.5*	TbREL1 conf=4.9
O=C(N[C@H]1c2ccccc2C[C@H]1O)[C@H]1O[C@@H](n2ccc(=O)[nH]c2=O)[C@H](O)[C@@H]1O	-1.9
CCC(C)NC(=O)CC(C)C (stereo unspecified)	12.2*	TbREL1 conf=6.3
CCC(C)NC(=O)CNS(=O)(=O)c1ccc(C)cc1 (stereo unspecified)	-0.2
Cc1ccc(C(=O)C[n+]2cc(-c3ccc(C)cc3)n3c2CCCCC3)cc1	8.5
CCOC(=O)Cc1nnc(NC(=O)c2ccccc2OCC)s1	-2.5
O=C(O)c1ccc(C=Nn2c(-c3ccc(F)cc3)n[nH]c2=S)cc1	-2.7
O=C(N[C@H](C(=O)N1CCC[C@H]1C(=O)NCc1ccccc1)c1ccccc1)C1CCCC1	-3.8
CCOc1cc(/C=N/Nc2nc(N3CCCC3)nc(N3CCCC3)n2)ccc1O	-5.7
Cc1ccc(C2(C)NC(=O)N(CC(=O)NCCC3=CCCCC3)C2=O)cc1 (stereo unspecified)	-0.8
Cc1cnc(C)c(Nc2nc(C(N)Cc3ccc(Cl)cc3)cs2)n1 (stereo unspecified)	11.3*	TbREL1 conf=10.2
O=C(c1ccccc1)c1ccc(N2CCN(C(=O)c3ccc(F)cc3F)CC2)c(F)c1	-1.3
O=C(Nc1ccccc1C(F)(F)F)O[C@@H]1CC[C@@]23CCCN2C(=O)CCC[C@H]3C1	3.2
COC(=O)c1cc(S(=O)(=O)N2CCN(c3ccccc3Cl)CC2)cn1C	0.3
O=C(Nc1c(-c2ccccc2)nc2ncccn12)c1ccccc1	-1.5
Cc1nc2ccc(NC(=O)c3ccc(F)cc3F)cc2c(=O)[nH]1	4.9
CCCCn1nnnc1C(c1ccccc1)N1CCN(C/C=C/c2ccccc2)CC1 (stereo unspecified)	0.9
CCOC(=O)c1c(C)n(C)c2ccc(OCC(N)=O)cc12	6.0
CCC(C(=O)O)N1C(=O)/C(=C/c2cccn2C)SC1=S (stereo unspecified)	0.8
Cc1ccc(C(=O)C2CCN(CC(=O)N3CCCC3)CC2)cc1	-0.5
C(=C\c1ccccc1)/CSc1nc2ncccc2[nH]1	-0.3
SMILES	TbREL1 inh	others
CCc1ccc(OCCOCCN2CCN(C)CC2)cc1	15.5*	TbREL1 conf=7.7
C#CCOCCOCCOCCNc1nc(N2CCN(C(=O)[C@H]([C@@H](C)CC)n3cc(CCCCN)nn3)CC2)nc(N2CCN(C(=O)[C@H]([C@@H](C)CC)n3cc(CCCN=C(N)N)nn3)CC2)n1	10.5
COC(=O)C1=C(C)N(Cc2ccc(Br)cc2)C(=S)NC1c1ccc(F)cc1 (stereo unspecified)	2.3
COC(=O)C[C@H]1CC[C@@H]2[C@H](COc3ccc(NC(=O)NCc4ccccc4)cc3C(=O)N2C)O1	1.7
COc1ccc(NC(=S)N(CCCN2CCCC2)Cc2cccs2)cc1	-3.1
COC(=O)[C@]12CCCCC=C1N(Cc1ccc(Cl)cc1Cl)C(=O)[C@H](CC(=O)NCCCCc1ccccc1)C2	-1.1
COC(=O)C1=C(C)N(Cc2ccccc2C(F)(F)F)C(=NCc2ccc(C(F)(F)F)cc2)NC1c1ccc(C(F)(F)F)cc1 (stereo unspecified)	25.2*	TbREL1 conf=23.2*
CCCC(C(=O)NCc1ccco1)N(CC1CCCO1)C(=O)CNS(=O)(=O)c1ccc(F)cc1 (stereo unspecified)	-1.8
CC[C@@H](C)[C@@H]1CN([C@@H](C)CN2CCC[C@H]2CN2C(N)=NC[C@@H]2Cc2ccccc2)C(=N)N1CCCC1CCCC1	2.6
O=C(OCC#CCSc1nnc(-c2ccccc2)o1)c1ccc(F)cc1	0.7
COC(=O)[C@]12C[C@H](CC(=O)N3CCN(C(=O)C4CC4)CC3)C(=O)N(Cc3cccc4ccccc34)C1=C[C@H](C(C)C)O[C@@H]2C1CC1	4.6
O=C(O)CCCNC(=O)Cc1ccccc1	16.9*	TbREL1 conf=-0.5
CCN(CC)C(=O)Cn1c2ccccc2c2nc3n(c(=O)c21)CCS3	-3.0
Cc1ccc(C(=O)NCCn2c(N)c(C#N)c3nc4ccccc4nc32)cc1	-1.6
Cc1cccc(CCNC(=O)Cn2nc(-c3ccccc3)ccc2=O)c1	6.8
CCN=C1NC(c2ccc(F)cc2)C(C(=O)OC)=C(C)N1Cc1ccc(C(F)(F)F)cc1 (stereo unspecified)	4.2
NS(=O)(=O)c1ccc(NC(=O)CCC(=O)N2CCOCC2)cc1	14.7*	TbREL1 conf=2.4
CNC(=S)N/N=C/c1c(C(=O)OC)cnn1-c1ccc(Cl)cc1	0.1
O=C(c1cc2cc(Cl)ccc2o1)N1CCCC1	1.9
COc1ccc(CN2C(=O)CN(S(C)(=O)=O)CC2(C)c2nnnn2C2CCCCC2)cc1 (stereo unspecified)	-3.2
CCOC(=O)N1CCN(C(=O)C[C@@H]2C[C@]3(C(=O)OCC)CCC4=C3N(CCC4)C2=O)CC1	5.0
NS(=O)(=O)c1ccc(NC(=O)/C=C/c2ccco2)cc1	2.2
